Data as given in PubChem BioAssay (EPA / NIEHS).
“And” between values parts separate entries of the source, which are not always exact repeats. Equal entries are not always repeated. The source made the active and inactive calls. How the source made its calls: active means hit-call score of the fitted dose curve at least 0.9, where 1 is the maximum; inactive means score below 0.9.

Test: BSK_4H_SRB: Viability Assessment in the BioMAP Diversity Plus: 4H Assay (AID 2283027);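 on AC50: curves fitted both ways versus DMSO so AC50 may be loss or gain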
Settings: primary human endothelial cells (HUVEC)
Description: BSK_4H is a cell-based, multiplexed-readout assay that uses umbilical vein endothelium, a human vascular primary cell, with measurements taken at 24 hours after chemical dosing in a 96-well plate.BSK_4H_SRB is an assay component measured in the BSK_4H assay. It measures […] related to cell death using Sulforhodamine staining technology.Data from the assay component BSK_4H_SRB was analyzed into 1 assay endpoint. This assay endpoint, BSK_4H_SRB, was analyzed with bidirectional fitting relative to DMSO as the negative control and baseline of activity. Using a type of viability reporter, gain or loss-of-signal activity can be used to understand changes in the signaling. Furthermore, this assay endpoint can be referred to as a primary readout, because this assay has produced multiple assay endpoints where this one serves a signaling function. To generalize the intended target to other relatable targets, this assay endpoint is annotated to the cell morphology intended target family, where the subfamily is cell conformation.
The levels of cell surface (or secreted, indicated by the prefix "s") biomarker endpoints were measured by ELISA. Overt cytotoxicity to cells in confluent adherent cultures (all systems other than the BT system) was assessed by measuring total protein levels using sulforhodamine B (SRB) staining in parallel cultures at the time of biomarker measurements, indicated as SRB endpoints. For proliferation assays for adherent cell types, individual cell types are cultured at sub-confluence and relative cell numbers quantified by SRB staining at time points optimized for each system (48 h: 3C and CASM3C systems; 72 h: BT and HDF3CGF systems; 96 h: SAg system). SRB was performed by staining cells with 0.1% SRB after fixation with 10% TCA and reading wells at 560 nm.Viability and proliferation of PBMC (T cells) was quantified by Alamar Blue reduction for the SAg and BT systems. For PBMC viability (referred to as PBMC Cytotoxicity within the assay endpoint names), cells were plated (75,000/well in a 96-well plate) and then chemical samples added for 1 h before addition of activators, SEB and TSST-1 (20 ng/mL final concentration each). Cells were incubated for 90 h. Then, Alamar Blue (20 uL/well) (Invitrogen, Cat DAL1100) was added for 6 h, and the plates were read with a fluorescence microplate reader at 546/580 nm (excitation/emission). For PBMC proliferation, cells were plated and activated as above but incubated for only 16 h prior to addition of Alamar Blue. Plates were read after 6 h.
In the case of CC1=CC(C)C(C=O)C(C)C1 (stereo not given) (tested in a mixture with another compound), the outcome is reported as “inactive”. In the case of COc1ccccc1NC(=O)CC(C)=O, the outcome is reported as “inactive”. In the case of CC(C)Cc1ccc(C(C)C(=O)O)cc1 (stereo not given), the outcome is reported as “inactive”. For C[C@]12CC[C@@H]3c4ccc(O)cc4CC[C@H]3[C@@H]1CC[C@@H]2O, the AC50 was 12.4 µM (active). For CC(C)CCCC(C)(C)O, the outcome was “inactive”. In the case of CC(C)(C)c1cccc(O)c1, the outcome is reported as “inactive”. For CCCCCCCCCCCCS, the AC50 was 29.6 µM (active). With CC(C)(CO)CO the outcome was “inactive”. With c1ccc(OCCOc2ccccc2)cc1 the outcome was “inactive”. For CC=CC(=O)C1=C(C)C=CCC1(C)C, the outcome was “inactive”. With c1ccc(Sc2ccccc2)cc1 the AC50 was 31.1 µM (active). In the case of C=C(C)C(=O)OCCC(F)(F)C(F)(F)C(F)(F)C(F)(F)C(F)(F)C(F)(F)C(F)(F)C(F)(F)F, the outcome is reported as “inactive”. With CC(=O)c1ccc(C)cc1 the outcome was “inactive”. In the case of C=CC(=O)OCC(CO)(COC(=O)C=C)COC(=O)C=C, the AC50 is reported as 0.566 µM (active). For CC(=O)CCC=C(C)CCC=C(C)C, the outcome was “inactive”. In the case of CCCCOCCOCCO, the outcome is reported as “inactive”. For CCCCCCCCCC(=O)OCC, the AC50 was 31.5 µM (active). With NC(=O)c1c(Cl)cccc1Cl the outcome was “inactive”. In the case of C=C(C)C(N)=O, the outcome is reported as “inactive”. For c1ccc2c(c1)-c1ccc3ccc4cccc5cc-2c1c3c45, the outcome was “inactive”. In the case of O=C(O)C(F)(F)C(F)(F)C(F)(F)C(F)(F)C(F)(F)C(F)(F)C(F)(F)C(F)F, the outcome is reported as “inactive”. With CC(=O)OC(C)(C)C1CC=C(C)CC1 (stereo not given) the AC50 was 31 µM (active). With CCOC(=O)CCCCCCCCC(=O)OCC the outcome was “inactive”. For OCCN1CCOCC1, the outcome was “inactive”. With CC(=O)OCC=C(C)CCC=C(C)CCC=C(C)C the outcome was “inactive”. For CCCCN(CCO)CCO, the outcome was “inactive”. With O=C(c1ccc(OCCN2CCCCC2)cc1)c1c(-c2ccc(O)cc2)sc2cc(O)ccc12 the AC50 was 33.2 µM (active). With O=S(=O)(O)C(F)(F)C(F)(F)OC(F)(F)C(F)(F)F the outcome was “inactive”. For O=C1OC2(c3ccc(O)cc3Oc3cc(O)ccc32)c2ccccc21, the outcome was “inactive”. With C=C(F)C(=O)OC(C(F)(F)F)C(F)(F)F the outcome was “inactive”. With Nc1ccc(N)c([N+](=O)[O-])c1 the outcome was “inactive”. In the case of CCn1cc(C(=O)O)c(=O)c2ccc(C)nc21, the outcome is reported as “inactive”. With CC/C(=C(\c1ccccc1)c1ccc(OCCN(C)C)cc1)c1ccccc1 the AC50 was 6.19 µM (active) and 8.06 µM (active). In the case of CCCO[Si](OCCC)(OCCC)OCCC, the outcome is reported as “inactive”. For O=S1(=O)CC(Cl)(Cl)C(Cl)(Cl)C1, the AC50 was 0.992 µM (active). With CC1(C)[C@H](C=C(Cl)Cl)[C@H]1C(=O)OCc1cccc(Oc2ccccc2)c1 the outcome was “inactive”. With CCOC(=O)C=Cc1ccccc1 the outcome was “inactive”. In the case of OCC(F)(OC(F)(F)C(F)(OC(F)(F)C(F)(F)C(F)(F)F)C(F)(F)F)C(F)(F)F (stereo not given), the AC50 is reported as 5.19 µM (active) and 3.7 µM (active). In the case of O=C(O)C(F)(F)OC(F)(F)C(F)(F)OC(F)(F)C(F)(F)C(F)(F)C(F)(F)F, the outcome is reported as “inactive”. In the case of CCC(=O)OCC=Cc1ccccc1, the outcome is reported as “inactive”.
